Reference: PubChem BioAssay AID1159580 (chemical genetic matrix, 2015)
Where “and” joins values, the source holds several entries; their conditions need not be identical. Equal values may be shown once. Screen size: about 5,500 compounds; about 2,000 (36%) were called active. Roughly 18% stayed inconclusive and do not appear here. Rule as the data show it: active = normalized growth mostly below about 0.91 (no sharp cut-off); inconclusive = no clear call, values can overlap the other calls; inactive = mostly above about 0.92. Some of the results follow.

Assay: chemical genetic growth profiling, strain panel (AID 1159580);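 also: tested at 20 µM; growth read once vehicle control cultures reached saturation at 30 °C; 1 = growth at the plate median or of vehicle wells; lower values mean less growth of the strain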
Conditions: S. cerevisiae deletion strains, growth OD

Measured: normalized growth

CC1OC(O[C@H]2/C=C/C=C/C=C/C=C/C=C/C=C/C=C/[C@H](C)[C@@H](O)[C@@H](C)[C@H](C)OC(=O)CC(O)CC(O)CCC(O)C(O)CC(O)C[C@]3(O)C[C@H](O)C(C(=O)O)C(C2)O3)C(O)[C@H](N)C1O (stereo partly drawn)
inactive: locus YAL030W, strain snc1, stronger effect = lower value 0.995 | locus YBL061C, strain skt5, stronger effect = lower value 1 | locus YBR009C, strain hhf1, stronger effect = lower value 0.987 | locus YBR021W, strain FUR4, stronger effect = lower value 1.02 | locus YBR023C, strain chs3, stronger effect = lower value 0.957 | locus YBR229C, strain ROT2, stronger effect = lower value 0.996 | locus YBR231C, strain swc5, stronger effect = lower value 0.912 | locus YBR279W, strain paf1, stronger effect = lower value 0.984 | locus YCL011C, strain gbp2, stronger effect = lower value 1 | locus YCL016C, strain dcc1, stronger effect = lower value 0.996 | locus YCL029C, strain bik1, stronger effect = lower value 1.02 | locus YCL069W, strain vba3, stronger effect = lower value 0.977 | locus YDL035C, strain GPR1, stronger effect = lower value 1 | locus YDL040C, strain nat1, stronger effect = lower value 1.01 | locus YDL074C, strain BRE1, stronger effect = lower value 1.03 | locus YDL101C, strain DUN1, stronger effect = lower value 1 | locus YDL134C, strain PPH21, stronger effect = lower value 0.986 | locus YDL185W, strain tfp1, stronger effect = lower value 1.04 | locus YDL192W, strain arf1, stronger effect = lower value 1.01 | locus YDR101C, strain arx1, stronger effect = lower value 1.06 | locus YDR162C, strain NBP2, stronger effect = lower value 0.974 | locus YDR297W, strain sur2, stronger effect = lower value 0.981 | locus YDR318W, strain mcm21, stronger effect = lower value 0.999 | locus YDR388W, stronger effect = lower value 1.02 | locus YDR502C, strain sam2, stronger effect = lower value 1.01 | locus YEL061C, strain CIN8, stronger effect = lower value 1.01 | locus YER015W, strain faa2, stronger effect = lower value 1 | locus YER110C, stronger effect = lower value 1.01 | locus YER155C, strain BEM2, stronger effect = lower value 1 | locus YER167W, strain BCK2, stronger effect = lower value 1.01 | locus YGL078C, strain dbp3, stronger effect = lower value 1 | locus YGL167C, strain pmr1, stronger effect = lower value 1.05 | locus YGL173C, strain kem1, stronger effect = lower value 0.982 | locus YGL248W, strain PDE1, stronger effect = lower value 0.964 | locus YGR135W, strain pre9, stronger effect = lower value 0.997 | locus YGR229C, strain SMI1, stronger effect = lower value 0.904 | locus YGR252W, strain gcn5, stronger effect = lower value 0.952 | locus YHR027C, strain rpn1, stronger effect = lower value 0.991 | locus YHR079C, strain IRE1 (second series), stronger effect = lower value 1.01 | locus YHR094C, strain hxt1, stronger effect = lower value 1.01 | locus YHR129C, strain ARP1, stronger effect = lower value 1.01 | locus YHR200W, strain rpn10, stronger effect = lower value 1.02 | locus YIL066C, strain RNR3, stronger effect = lower value 0.996 | locus YIL073C, strain SPO22, stronger effect = lower value 1.11 | locus YIL125W, strain kgd1, stronger effect = lower value 1.01 | locus YIR030C, strain dcg1, stronger effect = lower value 1.01 | locus YJL095W, strain BCK1 (second series), stronger effect = lower value 1 | locus YJL134W, strain LCB3, stronger effect = lower value 1.01 | locus YJL154C, strain vps35, stronger effect = lower value 0.987 | locus YJL164C, strain tpk1, stronger effect = lower value 0.996 | locus YJL166W, strain qcr8, stronger effect = lower value 0.987 | locus YJL168C, strain set2, stronger effect = lower value 1.01 | locus YJL187C, strain SWE1 (second series), stronger effect = lower value 0.99 | locus YJR043C, strain POL32, stronger effect = lower value 0.95 | locus YJR066W, strain TOR1, stronger effect = lower value 1.01 | locus YJR075W, strain HOC1, stronger effect = lower value 1.03 | locus YKL009W, strain mrt4, stronger effect = lower value 0.963 | locus YKL068W, stronger effect = lower value 0.997 | locus YKL085W, strain MDH1 (second series), stronger effect = lower value 1 | locus YKL085W, strain MDH1, stronger effect = lower value 1 | locus YKL160W, strain elf1, stronger effect = lower value 0.975 | locus YKR001C, strain vps1, stronger effect = lower value 1.04 | locus YKR091W, strain srl3, stronger effect = lower value 1.01 | locus YLR039C, strain RIC1, stronger effect = lower value 1.07 | locus YLR058C, strain SHM2, stronger effect = lower value 0.984 | locus YLR102C, strain apc9, stronger effect = lower value 1.02 | locus YLR258W, strain gsy2, stronger effect = lower value 0.981 | locus YLR262C, strain YPT6 (second series), stronger effect = lower value 0.936 | locus YLR262C, strain YPT6, stronger effect = lower value 1.07 | locus YLR268W, strain sec22, stronger effect = lower value 1.06 | locus YLR320W, strain mms22, stronger effect = lower value 0.917 | locus YLR330W, strain CHS5, stronger effect = lower value 1.02 | locus YLR342W, strain FKS1 (second series), stronger effect = lower value 1.04 | locus YLR371W, strain rom2, stronger effect = lower value 1.03 | locus YLR418C, strain cdc73, stronger effect = lower value 0.973 | locus YML016C, strain PPZ1, stronger effect = lower value 0.986 | locus YML032C, strain rad52, stronger effect = lower value 0.996 | locus YML124C, strain tub3, stronger effect = lower value 1.01 | locus YMR078C, strain ctf18, stronger effect = lower value 1.02 | locus YMR223W, strain ubp8, stronger effect = lower value 0.992 | locus YMR263W, strain SAP30, stronger effect = lower value 1 | locus YMR307W, strain GAS1, stronger effect = lower value 0.768 | locus YNL067W, strain RPL9B, stronger effect = lower value 0.982 | locus YNL153C, strain GIM3, stronger effect = lower value 0.994 | locus YNL183C, strain NPR1, stronger effect = lower value 0.994 | locus YNL209W, strain ssb2, stronger effect = lower value 0.993 | locus YNL233W, strain BNI4, stronger effect = lower value 0.982 | locus YNL250W, strain rad50, stronger effect = lower value 1 | locus YNL271C, strain bni1, stronger effect = lower value 1.01 | locus YNL298W, strain CLA4, stronger effect = lower value 1.01 | locus YNL307C, strain MCK1, stronger effect = lower value 1.03 | locus YNR049C, strain mso1, stronger effect = lower value 0.991 | locus YNR052C, strain pop2, stronger effect = lower value 0.983 | locus YOL012C, strain htz1 0.984 | locus YOL147C, strain pex11, stronger effect = lower value 1.01 | locus YOR061W, strain CKA2, stronger effect = lower value 1.01 | locus YOR069W, strain VPS5, stronger effect = lower value 0.994 | locus YOR070C, strain gyp1, stronger effect = lower value 0.971 | locus YOR083W, strain WHI5, stronger effect = lower value 0.956 | locus YOR106W, strain vam3, stronger effect = lower value 0.983 | locus YOR136W, strain idh2, stronger effect = lower value 1.02 | locus YOR144C, strain elg1, stronger effect = lower value 1.01 | locus YOR184W, strain ser1, stronger effect = lower value 1 | locus YOR265W, strain rbl2, stronger effect = lower value 0.987 | locus YOR270C, strain vph1, stronger effect = lower value 0.792 | locus YOR316C, strain cot1, stronger effect = lower value 1.02 | locus YPL051W, strain arl3, stronger effect = lower value 1 | locus YPL241C, strain CIN2, stronger effect = lower value 1.01 | locus YPR119W, strain clb2, stronger effect = lower value 1.01 | locus YPR141C, strain kar3, stronger effect = lower value 1.01 | locus YPR163C, strain tif3, stronger effect = lower value 1.03 | locus YPR167C, strain met16, stronger effect = lower value 1.03 | strain wtn01, stronger effect = lower value 1.07
0.993 (inactive) and 0.102 (active): locus YJL095W, strain BCK1, stronger effect = lower value
active: locus YAL021C, strain ccr4, stronger effect = lower value 0.0628 | locus YAL026C, strain drs2, stronger effect = lower value 0.059 | locus YBR171W, strain sec66, stronger effect = lower value 0.0768 | locus YCR088W, strain abp1, stronger effect = lower value 0.0609 | locus YDL005C, strain med2, stronger effect = lower value 0.0884 | locus YDR001C, strain nth1, stronger effect = lower value 0.0792 | locus YDR069C, strain doa4, stronger effect = lower value 0.0722 | locus YDR137W, strain rgp1, stronger effect = lower value 0.252 | locus YDR159W, strain sac3, stronger effect = lower value 0.696 | locus YDR195W, strain ref2 0.132 | locus YDR334W, strain swr1, stronger effect = lower value 0.115 | locus YDR335W, strain msn5, stronger effect = lower value 0.508 | locus YDR392W, strain spt3, stronger effect = lower value 0.07 | locus YEL003W, strain gim4, stronger effect = lower value 0.0549 | locus YEL037C, strain rad23, stronger effect = lower value 0.193 | locus YEL061C, strain CIN8 (second series), stronger effect = lower value 0.064 | locus YER016W, strain bim1, stronger effect = lower value 0.819 | locus YER111C, strain swi4, stronger effect = lower value 0.0759 | locus YER155C, strain BEM2 (second series), stronger effect = lower value 0.778 | locus YFR010W, strain ubp6, stronger effect = lower value 0.065 | locus YGL086W, strain mad1, stronger effect = lower value 1.07 [resistant] | locus YGL227W, strain vid30, stronger effect = lower value 0.0641 | locus YGL240W, strain doc1, stronger effect = lower value 0.856 | locus YGL253W, strain hxk2, stronger effect = lower value 0.0796 | locus YHR013C, strain ard1, stronger effect = lower value 1.38 [resistant] | locus YHR079C, strain IRE1, stronger effect = lower value 0.111 | locus YHR142W, strain chs7, stronger effect = lower value 0.843 | locus YJL092W, strain hpr5, stronger effect = lower value 0.0636 | locus YJL115W, strain asf1, stronger effect = lower value 0.893 | locus YJL129C, strain trk1, stronger effect = lower value 0.0757 | locus YKR026C, strain gcn3, stronger effect = lower value 0.0616 | locus YLL001W, strain dnm1, stronger effect = lower value 0.0851 | locus YLL026W, stronger effect = lower value 0.0668 | locus YLL041C, strain sdh2, stronger effect = lower value 0.0791 | locus YLR027C, strain aat2, stronger effect = lower value 0.0727 | locus YLR113W, strain HOG1, stronger effect = lower value 0.125 | locus YLR221C, strain rsa3, stronger effect = lower value 0.342 | locus YLR342W, strain FKS1, stronger effect = lower value 0.807 | locus YLR357W, strain rsc2, stronger effect = lower value 0.123 | locus YLR370C, strain arc18, stronger effect = lower value 0.112 | locus YLR384C, strain iki3, stronger effect = lower value 0.754 | locus YML120C, strain ndi1, stronger effect = lower value 0.0569 | locus YMR058W, strain fet3, stronger effect = lower value 0.0612 | locus YMR125W, strain sto1, stronger effect = lower value 0.0674 | locus YMR129W, stronger effect = lower value 0.0583 | locus YMR205C, strain PFK2, stronger effect = lower value 0.105 | locus YMR231W, strain pep5, stronger effect = lower value 0.881 | locus YNL071W, strain lat1, stronger effect = lower value 0.252 | locus YNL248C, strain rpa49, stronger effect = lower value 0.0699 | locus YNL322C, strain KRE1 (second series), stronger effect = lower value 0.092 | locus YOR001W, strain rrp6, stronger effect = lower value 0.0632 | locus YOR080W, strain dia2, stronger effect = lower value 0.389 | locus YOR231W, strain MKK1, stronger effect = lower value 0.109 | locus YOR290C, strain snf2, stronger effect = lower value 0.0611 | locus YPL078C, strain atp4, stronger effect = lower value 0.157 | locus YPL106C, strain sse1, stronger effect = lower value 0.319 | locus YPL240C, strain hsp82, stronger effect = lower value 0.108 | locus YPL256C, strain CLN2, stronger effect = lower value 0.122
1.01 (inactive) and 0.099 (active): locus YHR030C, strain SLT2, stronger effect = lower value
